According to PubChem BioAssay (Tox21):
Inconclusive results are not listed. Calls of active or inactive are those of the source. Unless noted, calls come from the whole dose curve; as a rule, active = well fitted curve in the direction sought with a large enough effect in the repeat runs; inconclusive = weak or mixed curves; inactive = no such curve, though single readings can be large; an effect the other way counts as inactive or inconclusive.

What was measured:
[1] = qHTS assay to identify aromatase inhibitors - cell viability counter screen (AID 743084);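 note: cells stimulated with testosterone during compound exposure; nearly all actives have a fitted effect of over 55% in size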
[2] = molecular target: Aryl hydrocarbon receptor (Homo sapiens) (UniProt P35869); assay: qHTS assay to identify small molecule that activate the aryl hydrocarbon receptor (AhR) signaling pathway (AID 743085); note: nearly all actives have a fitted effect of over 15% in size; note: potency is the fitted concentration of half-maximal effect;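 for activation: HG2L7.5c1 human HepG2 liver cells with stably integrated DRE-driven firefly reporter; series mostly up to about 70 µM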
In short: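 Measured in HG2L7.5c1 cells: CellTiter-Fluor signal (30 min incubation, 37C) for viability, then luciferase luminescence (30 min, room temperature). Compound contact time was 24 h at 37C, following a 5 h pre-incubation.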

[3] = qHTS assay to identify small molecule that activate the aryl hydrocarbon receptor (AhR) signaling pathway - cell viability counter screen (AID 743086);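 note: HepG2 liver cells carrying the AhR DRE luciferase reporter; series mostly up to about 70 µM; nearly all actives have a fitted effect of over 45% in size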
In short: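 HepG2-AhR-luc (HG2L7.5c1) cells, 4000/well, treated 24 h at 37 C with compound; viability measured as CellTiter-Fluor fluorescence after 30 min in the same wells as the luciferase read.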

[4] = molecular target: Peroxisome proliferator-activated receptor gamma (Homo sapiens) (UniProt P37231); assay: qHTS assay to identify small molecule antagonists of the peroxisome proliferator-activated receptor gamma (PPARg) signaling pathway (AID 743191; calls by dose curve; note: series mostly up to about 63 µM; nearly all actives have a fitted effect of over 30% in size)
In short: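 GeneBLAzer PPARg UAS-bla HEK293H cells, 5 h post-plating, exposed to compounds 17 h at 37C. LiveBLAzer B/G FRET substrate added for 1 h at room temperature; beta-lactamase reporter read by fluorescence intensity.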

[5] = qHTS assay to identify small molecule antagonists of the peroxisome proliferator-activated receptor gamma (PPARg) signaling pathway - cell viability counter screen (AID 743194); conditions: Potency: co-treated with 50 nM rosiglitazone; note: nearly all actives have a fitted effect of over 55% in size
In short: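 Cytotoxicity counter screen in PPARg-bla HEK293H cells, same wells as reporter assay. Compounds plus 50 nM rosiglitazone (final) for 17 h at 37 C, then viability read by CellTiter-Glo luminescence.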

[6] = qHTS assay for small molecule agonists of the antioxidant response element (ARE) signaling pathway (AID 743202; active = well fitted activation curve with a large enough effect in the signal ratio in the repeat runs, not every such curve was filed as active; the % refers to the signal ratio)
In short: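 HepG2 ARE-bla cells; 16 h treatment at 37 C; FRET-based beta-lactamase fluorescence read after 2 h substrate incubation at room temperature.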

[7] = qHTS assay for small molecule activators of the heat shock response signaling pathway - cell viability counter screen (AID 743209); note: nearly all actives have a fitted effect of over 50% in size
In short: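 To flag cytotoxic compounds, HSE-bla HeLa cells plated at 1500 cells/well were dosed for 5 h at 37 C, followed by the reporter FRET read and then CellTiter-Glo, with luminescence recorded 30 min after reagent addition.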

[8] = qHTS assay for small molecule activators of the heat shock response signaling pathway (AID 743210; active = well fitted activation curve with a large enough effect in the signal ratio in the repeat runs, with a control signal flat, not every such curve was filed as active; the % refers to the signal ratio;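 note: HeLa cells with beta-lactamase reporter driven by heat shock elements; series mostly up to about 63 µM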)
In short: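 Following overnight attachment, HSE-bla HeLa cells received test compounds for 5 h at 37 C; beta-lactamase activity was then detected via FRET substrate fluorescence.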

[9] = qHTS assay to identify small molecule agonists of the peroxisome proliferator-activated receptor delta (PPARd) signaling pathway - cell viability counter screen (AID 743211); note: nearly all actives have a fitted effect of over 55% in size
In short: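 Following 5 h plating at 37 C and 5% CO2, PPARd UAS-bla HEK293H cells took up test compounds for 17 h. Viability was quantified by luminescence 30 min after CellTiter-Glo addition at room temperature.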

[10] = molecular target: Peroxisome proliferator-activated receptor delta (Homo sapiens) (UniProt Q03181); assay: qHTS assay to identify small molecule agonists of the peroxisome proliferator-activated receptor delta (PPARd) signaling pathway (AID 743212; calls by dose curve)
In short: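 Tox21 library screened in GeneBLAzer PPARd UAS-bla HEK293H cells. After compound treatment at 37 C, a FRET-based beta-lactamase substrate was applied for 2 h and fluorescence recorded.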

[11] = qHTS assay to identify small molecule antagonists of the peroxisome proliferator-activated receptor delta (PPARd) signaling pathway - cell viability counter screen (AID 743213); note: nearly all actives have a fitted effect of over 50% in size
In short: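 CellTiter-Glo was added to PPARd-bla HEK293H wells following 17 h compound treatment in the presence of 300 nM L165041. Luminescence was recorded after 30 min at room temperature.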

[12] = molecular target: Peroxisome proliferator-activated receptor delta (Homo sapiens) (UniProt Q03181); assay: qHTS assay to identify small molecule antagonists of the peroxisome proliferator-activated receptor delta (PPARd) signaling pathway (AID 743215; active = well fitted inhibition curve with a large enough effect in the signal ratio in the repeat runs, not every such curve was filed as active; the % refers to the signal ratio;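 note: cells stimulated with agonist L165041 at 300 nM final during compound exposure; series mostly up to about 62 µM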)
In short: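 Screen format: qHTS, antagonist mode. HEK293H PPARd-bla cells received compound and 300 nM L165041 (final), 17 h, 37 C. Beta-lactamase detected via FRET substrate fluorescence, 2 h, room temperature.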

[13] = qHTS assay to identify small molecule agonists of the farnesoid-X-receptor (FXR) signaling pathway - cell viability counter screen (AID 743218); note: nearly all actives have a fitted effect of over 45% in size
In short: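 Same-well cytotoxicity check on FXR-UAS-bla HEK 293T cells: 5 h attachment, 16 h compound at 37 C, CellTiter-Glo luminescence read at room temperature after 30 min.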

[14] = qHTS assay to identify small molecule antagonists of the farnesoid-X-receptor (FXR) signaling pathway - cell viability counter screen (AID 743221; active = well fitted cell-killing curve with a large enough effect in the repeat runs, not every such curve was filed as active; note: nearly all actives have a fitted effect of over 50% in size)
In short: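 Compound effects on cell number were measured as CellTiter-Glo luminescence in HEK 293T cells expressing FXR-UAS-bla, after 16 h at 37 C with 50 uM CDCA (final).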

[15] = molecular target: Vitamin D3 receptor (Homo sapiens) (UniProt P11473); assay: qHTS assay to identify small molecule agonists of the vitamin D receptor (VDR) signaling pathway (AID 743222; calls by dose curve)
In short: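 Using LiveBLAzer B/G FRET detection, agonism was scored in VDR-bla cells exposed overnight (16 h, 37C) to DMSO-dissolved compounds; substrate incubation was 2 h at room temperature.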

[16] = molecular target: Vitamin D3 receptor (Homo sapiens) (UniProt P11473); assay: qHTS assay to identify small molecule antagonists of the vitamin D receptor (VDR) signaling pathway (AID 743223; active = well fitted inhibition curve with a large enough effect in the signal ratio in the repeat runs, not every such curve was filed as active; the % refers to the signal ratio)
In short: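 Beta-lactamase activity in VDR-bla cells is measured by FRET substrate fluorescence (2 h, room temperature) after cells spend 16 h at 37C with test compound and 3 nM final 1alpha,25-dihydroxyvitamin D3.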

[17] = qHTS assay for small molecule agonists of the antioxidant response element (ARE) signaling pathway - cell viability counter screen (AID 743203; calls by dose curve; note: nearly all actives have a fitted effect of over 55% in size)
In short: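 Parallel cytotoxicity read-out for the ARE-bla screen: HepG2 reporter cells, 16 hrs with compounds, then CellTiter-Glo luminescence.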

[18] = molecular target: Bile acid receptor (Homo sapiens) (UniProt Q96RI1); assay: qHTS assay to identify small molecule antagonists of the farnesoid-X-receptor (FXR) signaling pathway (AID 743217; active = well fitted inhibition curve with a large enough effect in the signal ratio in the repeat runs, not every such curve was filed as active; the % refers to the signal ratio)
In short: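 Quantitative HTS, beta-lactamase reporter format: FXR-UAS-bla HEK 293T cells co-treated 16 h at 37 °C with compounds and 50 uM final chenodeoxycholic acid, then read by B/G FRET fluorescence.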

[19] = molecular target: Bile acid receptor (Homo sapiens) (UniProt Q96RI1); assay: qHTS assay to identify small molecule agonists of the farnesoid-X-receptor (FXR) signaling pathway (AID 743220; active = well fitted activation curve with a large enough effect in the signal ratio in the repeat runs, not every such curve was filed as active; the % refers to the signal ratio)
In short: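 FXR-UAS-bla HEK 293T cells carrying a UAS-driven beta-lactamase reporter were plated for 5 h at 37C/5% CO2, then exposed to DMSO-dissolved Tox21 10K compounds for 16 h at 37C. A LiveBLAzer B/G FRET substrate was loaded for 2 h at room temperature before fluorescence reading.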

[20] = molecular target: Peroxisome proliferator-activated receptor gamma (Homo sapiens) (UniProt P37231); assay: qHTS assay to identify small molecule agonists of the peroxisome proliferator-activated receptor gamma (PPARg) signaling pathway (AID 743094; active = well fitted activation curve with a large enough effect in the signal ratio in the repeat runs, not every such curve was filed as active; the % refers to the signal ratio)
In short: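 Fluorescence-based beta-lactamase readout in HEK293H PPARg UAS-bla cells after 17 h compound exposure (37C) and 1 h B/G FRET substrate incubation at room temperature.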

Measured: Potency

Peroxisome proliferator-activated receptor delta (Homo sapiens), sequence (Q03181 whole entry, looked up): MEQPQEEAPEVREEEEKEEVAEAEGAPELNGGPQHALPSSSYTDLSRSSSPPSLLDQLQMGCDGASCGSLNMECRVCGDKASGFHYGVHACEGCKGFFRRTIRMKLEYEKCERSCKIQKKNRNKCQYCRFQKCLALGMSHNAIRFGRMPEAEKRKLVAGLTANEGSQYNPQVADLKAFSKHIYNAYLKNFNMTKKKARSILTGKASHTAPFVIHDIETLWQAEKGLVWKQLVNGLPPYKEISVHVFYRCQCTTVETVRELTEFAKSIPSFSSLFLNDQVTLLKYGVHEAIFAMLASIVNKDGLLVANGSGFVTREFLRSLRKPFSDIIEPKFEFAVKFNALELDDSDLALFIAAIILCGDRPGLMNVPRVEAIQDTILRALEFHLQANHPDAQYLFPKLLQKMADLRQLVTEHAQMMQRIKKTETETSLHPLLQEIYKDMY
Bile acid receptor (Homo sapiens), sequence (Q96RI1 whole entry, looked up): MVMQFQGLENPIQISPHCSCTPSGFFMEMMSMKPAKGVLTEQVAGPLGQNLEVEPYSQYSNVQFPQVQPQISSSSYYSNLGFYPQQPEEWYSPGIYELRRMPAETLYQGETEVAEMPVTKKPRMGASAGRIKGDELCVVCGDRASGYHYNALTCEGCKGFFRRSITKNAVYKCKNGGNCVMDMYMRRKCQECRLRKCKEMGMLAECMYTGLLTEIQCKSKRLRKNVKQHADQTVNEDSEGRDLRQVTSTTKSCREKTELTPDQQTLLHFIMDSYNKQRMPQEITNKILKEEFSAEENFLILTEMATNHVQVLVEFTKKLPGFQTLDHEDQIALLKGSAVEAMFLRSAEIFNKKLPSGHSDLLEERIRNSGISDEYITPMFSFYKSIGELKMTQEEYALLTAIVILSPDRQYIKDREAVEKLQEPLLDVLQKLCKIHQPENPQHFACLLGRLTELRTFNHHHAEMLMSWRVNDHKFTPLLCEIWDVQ
Peroxisome proliferator-activated receptor gamma (Homo sapiens), sequence (P37231 whole entry, looked up): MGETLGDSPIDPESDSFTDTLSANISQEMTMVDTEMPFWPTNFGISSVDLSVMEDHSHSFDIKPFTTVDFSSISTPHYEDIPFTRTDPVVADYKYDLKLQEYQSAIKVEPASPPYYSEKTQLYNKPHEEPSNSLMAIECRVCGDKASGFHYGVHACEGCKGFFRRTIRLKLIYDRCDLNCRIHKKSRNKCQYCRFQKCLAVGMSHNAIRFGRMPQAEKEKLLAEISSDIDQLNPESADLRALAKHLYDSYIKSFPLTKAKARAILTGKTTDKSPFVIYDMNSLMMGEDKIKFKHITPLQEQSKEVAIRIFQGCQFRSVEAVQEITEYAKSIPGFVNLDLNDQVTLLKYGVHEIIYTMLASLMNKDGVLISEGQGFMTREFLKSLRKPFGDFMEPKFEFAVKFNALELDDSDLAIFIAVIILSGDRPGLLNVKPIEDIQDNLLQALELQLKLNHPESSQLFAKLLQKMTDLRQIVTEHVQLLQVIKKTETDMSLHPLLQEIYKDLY
Vitamin D3 receptor (Homo sapiens), sequence (P11473 whole entry, looked up): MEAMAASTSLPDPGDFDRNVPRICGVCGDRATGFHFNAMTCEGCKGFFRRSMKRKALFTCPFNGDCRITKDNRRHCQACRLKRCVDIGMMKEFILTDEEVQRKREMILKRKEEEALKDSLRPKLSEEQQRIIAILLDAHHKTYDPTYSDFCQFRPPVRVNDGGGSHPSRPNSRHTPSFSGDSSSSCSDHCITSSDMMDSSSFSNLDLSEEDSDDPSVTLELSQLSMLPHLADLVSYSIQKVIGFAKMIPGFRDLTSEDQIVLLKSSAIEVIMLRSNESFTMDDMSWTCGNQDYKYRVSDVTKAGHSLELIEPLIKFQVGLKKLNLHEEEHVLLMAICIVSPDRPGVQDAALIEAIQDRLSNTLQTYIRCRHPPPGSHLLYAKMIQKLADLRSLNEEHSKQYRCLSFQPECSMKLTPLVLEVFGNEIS
Aryl hydrocarbon receptor (Homo sapiens), sequence (P35869 whole entry, looked up): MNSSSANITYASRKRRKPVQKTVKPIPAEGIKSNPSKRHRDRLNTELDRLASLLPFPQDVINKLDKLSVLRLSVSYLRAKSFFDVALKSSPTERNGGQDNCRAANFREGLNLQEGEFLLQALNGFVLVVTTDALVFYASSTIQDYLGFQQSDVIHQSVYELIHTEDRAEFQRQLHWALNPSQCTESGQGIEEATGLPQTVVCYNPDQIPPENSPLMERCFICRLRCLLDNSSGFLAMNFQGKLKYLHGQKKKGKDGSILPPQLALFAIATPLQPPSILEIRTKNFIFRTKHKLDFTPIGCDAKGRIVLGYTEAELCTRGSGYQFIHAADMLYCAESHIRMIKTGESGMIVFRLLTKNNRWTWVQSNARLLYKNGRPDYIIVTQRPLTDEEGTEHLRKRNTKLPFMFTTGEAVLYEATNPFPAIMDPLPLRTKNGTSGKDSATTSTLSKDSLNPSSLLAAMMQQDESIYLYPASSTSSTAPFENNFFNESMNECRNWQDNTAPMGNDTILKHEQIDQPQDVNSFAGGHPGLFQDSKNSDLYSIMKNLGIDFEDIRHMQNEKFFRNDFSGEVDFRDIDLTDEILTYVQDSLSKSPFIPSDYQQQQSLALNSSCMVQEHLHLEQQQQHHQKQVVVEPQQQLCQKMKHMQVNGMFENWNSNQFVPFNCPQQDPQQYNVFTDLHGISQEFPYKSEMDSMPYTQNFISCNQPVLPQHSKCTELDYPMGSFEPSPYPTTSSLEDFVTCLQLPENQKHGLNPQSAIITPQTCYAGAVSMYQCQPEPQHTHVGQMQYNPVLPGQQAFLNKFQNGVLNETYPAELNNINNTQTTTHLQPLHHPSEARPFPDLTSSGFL

CCCCN(CCCCO)N=O
not listed: [17] | [18] | [19] | [20]
inactive: all other assays above

O=[N+]([O-])c1cccc(O)c1
not listed: [6] | [20]
inactive: all other assays above

O=[N+]([O-])c1ccc(CBr)cc1
inactive: [1] | [2] | [3] | [20] | [5] | [17] | [7] | [8] | [9] | [13] | [14]

CC(C)CC#N
not listed: [11] | [14] | [20]
inactive: all other assays above

O=C1c2ccccc2C(=O)c2ccccc21
not listed: [14] | [18] | [19] | [20]
inactive: all other assays above

CCOP(=S)(OCC)SCSc1ccc(Cl)cc1
not listed: [4] | [6] | [10] | [16]
inactive: all other assays above

CN1C(=S)CN=C(c2ccccc2)c2cc(Cl)ccc21
not listed: [11] | [20]
inactive: all other assays above

C[C@@H]1CN(C2CCC(C#N)(c3ccc(F)cc3)CC2)CC[C@]1(C(=O)O)c1ccccc1 (stereo partly specified)
not listed: [10] | [13] | [20]
inactive: all other assays above

CC(C)(C)C(=O)C(Oc1ccc(Cl)cc1)n1cncn1 (stereo unspecified)
active: [2] 48.5 µM
not listed: [10] | [11] | [16] | [18] | [19] | [20]
inactive: all other assays above

CC(C1CC1)C(O)(Cn1cncn1)c1ccc(Cl)cc1 (stereo unspecified)
not listed: [4] | [6] | [13] | [16] | [18] | [19]
inactive: all other assays above

Cc1ncsc1CCCl
not listed: [4] | [5] | [8] | [11] | [12] | [18] | [19]
inactive: all other assays above

c1cc2c(c(N3CCNCC3)c1)OCCO2
not listed: [18] | [19] | [20]
inactive: all other assays above

CC(=O)CC(c1ccc(Cl)cc1)c1c(O)c2ccccc2oc1=O (stereo unspecified)
not listed: [6] | [16] | [18] | [19] | [20]
inactive: all other assays above

ClC(Cl)C(Cl)Cl
not listed: [4] | [10] | [11] | [12] | [14] | [15]
inactive: all other assays above

CNNC
not listed: [4] | [6] | [10] | [12] | [16]
inactive: all other assays above

CC(Cl)(Cl)[N+](=O)[O-]
not listed: [18] | [19] | [20]
inactive: all other assays above

COC(=O)c1c(C(F)F)nc(C(F)(F)F)c(C2=NCCS2)c1CC(C)C
not listed: [13] | [14] | [18] | [19] | [20]
inactive: all other assays above

CC1(C)C(=O)NC(=O)NC1=O
not listed: [4] | [6] | [10] | [12] | [16] | [18] | [19]
inactive: all other assays above
